Assay in all cases: NCI-60 one-dose screen, 48 h (100 = growth as untreated, 0 = no growth, -100 = all killed)
Details in all cases: 10 µM unless noted

In test [1] the test system is NCI-H23 lung.
The subject of test [2] is NCI-H226 lung.
Test [3] has as its system NCI-H322M lung.
The test system of test [4] is HOP-62 NSCLC.
The subject of test [5] is NCI-H460 lung.
Test [6] relates to HOP-92 NSCLC.
Test [7] has as its system NCI-H522 lung.
Test [8] deals with A549/ATCC NSCLC.
Test [9] concerns 786-0 renal.
Test [10] deals with COLO 205 colon.

This is part of a sample that, as a whole, favours compounds with a hit. Of some 83,000 tested, about 20% had one in any assay.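 A percent growth of 40 corresponds to 60% growth inhibition; 0 means no net growth; -100 means all cells died. Active threshold: below 10.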 Unmarked numbers belong to inactive results. The source made the active and inactive calls.

Regarding `O=C(O)CC1S/C(=N/N=C/c2nc3ccccc3s2)NC1=O` (stereo unspecified), the growth in [1] was 96.2%; in [2] it was 101%; in [3], 106%; in test [4] it was 108%; in test [5], 94.7%; in [6] it was 136%. Also, the growth in test [7] was 104%; in test [8], 96%; in test [9], 80.9%; in test [10], 135%.

In the case of `N#CC1=C(c2cccs2)Nc2c(c(-c3ccccc3)nn2-c2ccccc2)C12C(=O)Nc1ccccc12` (stereo unspecified), the growth is 13.6% in [1]; 12.8% in test [2]; 80.1% in test [3]; -20% (active) in [4]; 5.58% (active) in test [5]; -13.1% (active) in [6]. Also, the growth in [7] is 5.69% (active); in [8], 5.42% (active); in test [9], 1.25% (active); in test [10] it was 55.9%.

Regarding `O=C(NC(=S)N1CCN(c2ncnc3c2cnn3-c2ccccc2)CC1)c1ccc(F)cc1`, the growth in test [1] was 77.5%; in test [2], 84.9%; in test [3], 75.8%; in test [4], 70.6%; in test [5] it was 43.8%; in test [6], 67.9%. For the same compound, the growth in test [7] is 57.6%; in [8], 76.2%; in test [9], 98.6%; in test [10], 90.4%.

As for `Cc1ccc(/C=C/C(=O)c2ccc(S(=O)(=O)NCCNc3nc(N(C)C)nc(N4CCOCC4)n3)cc2)cc1`, the growth in test [1] is 95%; in test [2], 91.7%; in test [3] it was 93.7%; in test [4], 114%; in test [5], 103%; in test [6], 93.2%. Also, the growth is 72.3% in test [7], 80.4% in [8], 73% in test [9] and 114% in test [10].

Take `N#Cc1cc(-c2ccc3ncnc(N4CCc5cc(F)c(Cl)cc54)c3c2)cnc1N`: the growth is 50.2% in [1]; 59.1% in test [2]; 38.4% in test [3]; 77.5% in test [4]; 5.5% (active) in test [5]; 1.74% (active) in test [6]. Moreover, the growth in test [7] is 46%; in [8], 42%; in test [9] it was 22.1%; in [10], 12.2%.

For the compound `O=C1Nc2cc(-c3ccc(NS(=O)(=O)c4ccc(C(F)(F)F)cc4)cc3)ccc2/C1=C/c1ccc[nH]1`, the growth is 11% in test [1]; 49.7% in test [2]; 44% in [3]; 43.5% in [4]; 5.56% (active) in test [5]; 42.8% in [6]. Moreover, the growth in test [7] was -18.4% (active); in test [8] it was 18.7%; in test [9] it was 40.8%; in test [10], 23.9%.

`CN1CCN(C(=O)Oc2cc3c(c4ccccc24)[C@H](CCl)CN3C(=O)c2cc3cc(OCCCN4CCC4)ccc3[nH]2)[C@H]2CSSC[C@H]21`: the growth in test [1] is -65% (active); in [2] it was -14.5% (active); in test [3], -13.1% (active); in test [4], -37.8% (active); in test [5], 0.951% (active); in test [6], -18.8% (active). The growth is -54.8% (active) in test [7], 4% (active) in test [8], -8.82% (active) in [9] and -81.5% (active) in test [10].

With `COc1cccc(C(N)=Nc2ccc(OCCCCCCCCn3cncn3)cc2)c1`, the growth in [1] was 9.5% (active); in test [3] it was 58.1%; in [4], 16.2%; in [6], 73.7%; in [8], 24.6%; in [9] it was 28.4%.

For the compound `N#Cc1c(NC(=O)N2CCOCC2)n(-c2ccc(OC(F)(F)F)cc2)c2cc(F)ccc12`, the growth is 90.7% in test [1]; 87.3% in test [2]; 108% in [3]; 106% in test [4]; 94.5% in [5]; 102% in test [6]. The growth in [7] was 78.8%; in [8], 86.3%; in test [9], 112%; in test [10], 108%.

Consider `COC(=O)c1cccc(Oc2ccc(NC(=O)Nc3cc(C(F)(F)F)ccc3F)cc2)c1`, for which the growth is 69.3% in test [1]; 57.5% in test [2]; 91.1% in [3]; -8.81% (active) in test [4]; 30.6% in test [5]; 40.7% in test [6]. In addition, the growth in test [7] was 49.8%; in test [8] it was 47%; in [9], 47.3%; in [10], 88.2%.

Take `CC1=C(C(=O)Nc2ccccc2)C(c2ccc3ccccc3c2)n2c(nc3ccccc32)N1` (stereo unspecified): the growth in test [1] was 73.3%; in test [2], 84%; in [3], 66.3%; in test [4], 113%; in [5], -45.5% (active); in test [6] it was 64.2%. Also, the growth was 63% in test [7], 8.83% (active) in test [8], 10.6% in [9] and 112% in test [10].

The record behind these values is PubChem BioAssay (NCI).
